Test results: PubChem BioAssay AID1832 (Broad Institute, 2009)
The campaign covered roughly 300,000 compounds. About 1,100 (0.37%) were called active.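 Rule for the calls: active = inhibition past about -25% in most replicates, and total fluorescence under double the plate's negative control median (limit read from the data); inconclusive = replicates evenly split on the limit, or fluorescence at least double controls; inactive = too little inhibition in most replicates.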 What follows is part of a selection rich in actives, with near analogues and random picks from the rest.

Target: Zinc finger protein mex-5 (Caenorhabditis elegans) (UniProt Q9XUB2)
Sequence (Q9XUB2 whole entry, looked up): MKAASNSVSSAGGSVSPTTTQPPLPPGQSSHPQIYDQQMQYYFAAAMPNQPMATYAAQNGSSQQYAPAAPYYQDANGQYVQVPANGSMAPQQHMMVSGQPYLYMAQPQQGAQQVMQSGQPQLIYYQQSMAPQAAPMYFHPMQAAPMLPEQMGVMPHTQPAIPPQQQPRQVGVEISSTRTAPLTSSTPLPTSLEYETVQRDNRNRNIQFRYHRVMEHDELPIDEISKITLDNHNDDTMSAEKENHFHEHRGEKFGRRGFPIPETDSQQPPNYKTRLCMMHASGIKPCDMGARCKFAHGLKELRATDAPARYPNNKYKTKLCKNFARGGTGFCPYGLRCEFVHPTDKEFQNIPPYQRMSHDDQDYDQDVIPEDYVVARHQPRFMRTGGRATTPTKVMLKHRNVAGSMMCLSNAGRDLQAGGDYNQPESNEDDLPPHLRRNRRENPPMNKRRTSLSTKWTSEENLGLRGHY
Assay: MEX-5 zinc finger RNA-binding disruptors – biochemical, C. elegans, fluorescence polarization, MLPCN library, primary screen (AID 1832);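 note: 0% = DMSO and -100% = 5 µM competing unlabeled TCR2 RNA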
Conditions: MEX-5/FITC-TCR2 RNA binding, at 10 µM, stronger effect = lower value

Activity score (negative = inhibition of binding), active:
CC(=O)n1c(C=Nc2ccccc2)c(O)c2ccccc21 -52.6%
COc1ccc(-c2onc3ccc(C(C)=O)cc23)cc1 -69.7%
CN1c2ccc(C=O)c3c(C=O)ccc(c23)N(C)C1(C)C -35.3%
ON=C1/C(=N\O)CC2(C/C1=N/O)OCCO2 -31.5%
O=C(C1=C(O)C(=O)N(c2ncccn2)C1c1cccs1)c1ccco1 (centres undefined) -42.2%
CCCn1nc(C(=O)Nc2ccc3nc(C)sc3c2)c2ccccc2c1=O -34.8%
CC1(OC(=O)C2CCCC2)C(=O)C=C2C=C(c3ccc(C#N)cc3)OC=C2C1=O (centres undefined) -40%

Activity score (negative = inhibition of binding), inactive:
O=C(NCc1ccc2c(c1)OCO2)C(=O)NCC1OCCN1S(=O)(=O)c1ccc(F)cc1 (centres undefined) -0.888%
Cc1cc(=O)n2nc(N3CCCC(C(=O)NCc4cccc(Cl)c4)C3)sc2n1 (centres undefined) 0.58%
CCOCCCNC(=O)C(NC(=O)CNC(=O)c1ccccc1)c1ccc(OC)cc1 (centres undefined) -1.36%
CC(C)Cc1nnc(NC(=O)CCc2ccccc2)s1 -0.0404%
Cc1nn(C(C)C(=O)NCCC2=CCCCC2)c(=O)c2nn(-c3ccccc3)c(C)c12 (centres undefined) -2.35%
Cc1c(NC(=O)c2cccnc2)c(=O)n(-c2ccccc2)n1C 0.492%
Cc1cc(C)nc(N/N=C/c2ccc([N+](=O)[O-])o2)n1 -9.59%
COc1ccc(CC(=O)Nc2c(C(N)=O)oc3ccccc23)cc1 0.725%
CCOC(=O)N1CCC(NC(=O)C(NS(=O)(=O)c2ccc3c(c2)CCN3C(=O)CC)C(C)C)CC1 (centres undefined) -1.98%
Brc1cc(/C=N/n2cnnc2)oc1Br 0.986%
CC(=O)Nc1ccc(Nc2nc3c(S(=O)(=O)c4ccc(C)c(C)c4)nnn3c3ccccc23)cc1 -3.46%
Cc1ccoc1C(=O)Nc1cccc(Oc2ccccc2)c1 -2.34%
CC1=C(C(N)=O)C(c2ccc(F)cc2)n2nc(CCCO)nc2N1 (centres undefined) -1.99%
O=C(COC(=O)c1cccc(Cl)c1)Nc1ccc2[nH]c(=O)[nH]c2c1 0.565%
O/N=C1\CC2(Cc3nonc31)OCCO2 2.02%
CCOc1ncccc1C(=O)NCCc1ccc(OC)cc1 -0.435%
Cc1cc(NS(=O)(=O)c2ccc(NC(=S)NC(=O)c3ccc(F)cc3Cl)cc2)no1 -0.765%
O=c1ccc(-c2ccc(S(=O)(=O)Nc3ccccc3)o2)n[nH]1 1.3%
CCOCCCNC(=S)Nc1ccc2nc(N3CCN(CC)CC3)cc(C)c2c1 2.27%
COc1ccc(/C=C/C(=O)c2ccc(NS(=O)(=O)c3ccc(C)cc3)cc2)cc1O -0.65%
COc1ccc(OC)c(-n2cc3c(=O)n(C)c(=O)n(C)c3c2)c1 -2.26%
CCCn1nc(C(=O)NNC(=O)CSCC(=O)Nc2cc(C)on2)c2ccccc2c1=O -9.23%
Cc1ccnc(NC(=O)c2ccc(Cl)c([N+](=O)[O-])c2)c1 -0.216%
COc1ccc(CNC(=O)COc2cccnc2[N+](=O)[O-])cc1 0.235%
Cc1ccnc(N2C(=O)c3ccc([N+](=O)[O-])cc3C2=O)c1 0.424%
Cc1ccc(C2NC(=S)NC3=C2N2CCC3CC2)cc1 (centres undefined) 0.478%
Cc1[nH]c2ccccc2c1/C=N\NC(=O)Cn1nnc(-c2ccccc2)n1 0.39%
COC(=O)c1ccc(NC(=O)c2cc3c(CO)cnc(C)c3oc2=Nc2cccc(C(N)=O)c2)cc1 -0.18%
CC(C)CC(=O)c1c[nH]c(C(=O)NCc2ccccc2)c1 -0.164%
COC(=O)[C@H](Cc1ccccc1)NC(=O)Nc1ccc(OC)cc1 -2.47%
Cc1nn(CC(=O)N2CCCCC2)c(=O)c2nn(-c3ccccc3)c(C)c12 -3.02%
Fc1ccc(/C=N/Nc2nc(-c3cccnc3)nc3ccccc23)cc1 4.03%
